An excerpt weighted towards active compounds, which were near 18% of everything screened.
TDP1 cell CPT = DT40-hTDP1 cell growth loss with CPT; chicken DT40 Tdp1-/-;hTDP1 cells + 20 nM CPT, ATP luminescence, 48 h; Potency, µM (highest dose often 46.2 µM), hits mostly inhibitors; 12% of 420,000 active; AID 686979; further: nearly all actives have a fitted effect of over 55% in size
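Chicken DT40 Tdp1-/- cells stably complemented with human TDP1 were seeded at 400 cells/well in medium containing 20 nM camptothecin, exposed to pin-transferred compounds, and grown at 37 °C for at least 48 hr. Viability was read as ATP luminescence.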
TDP1 cell noCPT = qHTS for Inhibitors of human tyrosyl-DNA phosphodiesterase 1 (TDP1): qHTS in cells in absence of CPT. DT40 Tdp1-/- hTDP1 cells, no CPT, ATP luminescence, 48 h. Potency, µM (titrated, usually from 46.2 µM), hits mostly inhibitors. 15% of 420,000 active. AID 686978, 2013; further: nearly all actives have a fitted effect of over 55% in size
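Chicken DT40 Tdp1-/- cells complemented with human TDP1, screened without camptothecin (DMSO vehicle only), 400 cells/well. Compounds pin-transferred, cells incubated at 37 °C for at least 48 hr. Growth read as ATP-dependent luminescence (CellTiter-Glo, 30 min at RT).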
TDP1 block = blocks human tyrosyl-DNA phosphodiesterase 1 | recombinant TDP1, AlphaScreen DNA substrate cleavage | Potency, µM (doses to about 130 µM), actives largely listed as inhibitors | 0.28% of 350,000 active; further: nearly all actives have a fitted effect of over 40% in size
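E. coli-derived human Tdp1, 1 nM final. Cpd preinc 15 min RT; substrate 15 nM final, 5 min RT; AS bead mix 10 ug/ml final, 10 min RT. Signal loss = tyrosine-FITC cleavage. No-enzyme wells = max signal.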
Six1-Eya2 blk = blocks human Six1 binding to Eya2; Q15475+O00167; AlphaScreen GST-Six1/His-Eya2 binding, biochemical; active compounds read low; activity change, % (no concentration beside the values); 0.56% of 360,000 active; AID 651725; in the data active means activity change below about -65%; inconclusive means mostly about -30% to -63%
Target sequence (O00167 whole entry, looked up): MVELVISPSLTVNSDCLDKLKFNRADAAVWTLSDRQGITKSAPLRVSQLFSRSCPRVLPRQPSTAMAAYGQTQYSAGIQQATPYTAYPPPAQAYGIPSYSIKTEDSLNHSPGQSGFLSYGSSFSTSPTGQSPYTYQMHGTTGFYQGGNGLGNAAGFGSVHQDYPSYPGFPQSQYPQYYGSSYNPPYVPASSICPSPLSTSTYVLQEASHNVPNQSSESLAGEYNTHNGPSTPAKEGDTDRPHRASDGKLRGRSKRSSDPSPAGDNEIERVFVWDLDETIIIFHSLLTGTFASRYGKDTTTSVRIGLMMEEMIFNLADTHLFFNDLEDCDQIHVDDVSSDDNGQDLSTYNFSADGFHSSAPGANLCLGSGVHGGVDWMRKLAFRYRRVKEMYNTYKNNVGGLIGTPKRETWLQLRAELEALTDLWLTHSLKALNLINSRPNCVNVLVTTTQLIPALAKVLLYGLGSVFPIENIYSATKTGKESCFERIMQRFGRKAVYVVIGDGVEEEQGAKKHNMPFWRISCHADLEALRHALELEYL
Target sequence (Q15475 whole entry, looked up): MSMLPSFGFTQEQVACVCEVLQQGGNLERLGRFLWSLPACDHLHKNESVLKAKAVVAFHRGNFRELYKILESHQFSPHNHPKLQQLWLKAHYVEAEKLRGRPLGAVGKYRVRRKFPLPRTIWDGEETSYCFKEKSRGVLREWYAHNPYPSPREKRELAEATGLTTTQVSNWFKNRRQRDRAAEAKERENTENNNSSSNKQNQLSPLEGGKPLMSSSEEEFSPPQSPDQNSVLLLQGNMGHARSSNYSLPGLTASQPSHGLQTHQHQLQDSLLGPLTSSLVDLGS
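AlphaScreen luminescence read after one hour at 37 °C in darkness. Pin-transferred compounds met GST-Six1 and His-Eya2 protein (5X stock 250 nM/500 nM) plus glutathione donor and Ni-chelate acceptor beads (5X, 50 ug/mL).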
CtBP-E1A blk = CtBP/E1A binding inhibition; AlphaScreen GST-E1A/His-CtBP binding, 1536-well; active compounds read low; 0.49% of 340,000 active; activity change, % (no concentration beside the values); in the data active means activity change below about -65%; inconclusive means mostly about -30% to -63%
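GST-E1A and His-tagged CtBP (125 nM each as 5X stock) were preincubated with pin-transferred compound for 2 h at 37 °C in the dark, then glutathione donor and nickel acceptor beads were added for 1 h before AlphaScreen reading.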
IL1B secr inh = blocks inflammasome-driven IL-1 beta release; activity change, % at 57.5 µM; 4.7% of 360,000 active; THP-1 LPS/ATP IL-1B secretion, AlphaLISA, 16 h; active compounds read low; in the data active means activity change below about -50%; inconclusive means mostly about -30% to -49%
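THP-1 cells pretreated 1 hr with compounds (up to 57.5 uM final), then stimulated with LPS (250 ng/mL final) plus ATP (1.25 mM final); secreted IL-1B measured by AlphaLISA after 16 hr, decreased signal indicating inhibition.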
Of the large screens only hits and unclear results are named; the others gave an inactive call. Unless noted, the call rests on the fitted dose curve; in most records, active means well fitted curve in the direction sought with a large enough effect; inconclusive means small, poorly fitted or top-dose-only effect, or another doubt; inactive means no such curve, though single readings can be large; an effect the other way counts as inactive or inconclusive.

C/C(=C\c1ccccc1)C(=O)NCc1ccco1	none (no result: CtBP-E1A blk)
Cc1cccc(NC(=S)NC(=O)c2cc(-c3ccccc3)nc3ccccc23)c1	TDP1 cell CPT 20µM, TDP1 cell noCPT inconclusive
O=C(CN1C(=O)c2ccccc2C1=O)NC1CCS(=O)(=O)C1 (stereo not drawn)	none (no result: TDP1 block)
CCCCN(C)CCNC(=O)c1c(C)oc2ncnc(N3CCOCC3)c12	none (no result: Six1-Eya2 blk, CtBP-E1A blk, IL1B secr inh)
CNc1nc(Nc2ccc(C)cc2C)c2sccc2n1	TDP1 cell CPT 13µM, TDP1 cell noCPT 16.4µM (no result: TDP1 block)
O=C(NCCNC(=O)c1ccccc1[N+](=O)[O-])c1ccccc1[N+](=O)[O-]	none (no result: TDP1 block)
COc1ccc(N2CCN(CC(=O)c3c(C)n(C)c4ccc(OC)cc34)CC2)cc1	TDP1 cell CPT 18µM, TDP1 cell noCPT 23µM (no result: TDP1 block, IL1B secr inh)
CCOC(=O)N/N=C1/C[C@@H](O)[C@@H](O)[C@@H]2[C@@H]3C(=O)N(C4CCCCC4)C(=O)[C@H]3CC[C@H]12	none (no result: TDP1 cell CPT, TDP1 cell noCPT, Six1-Eya2 blk, CtBP-E1A blk, IL1B secr inh)
COc1ccc(/C=C(/NC(=O)c2ccc(OC)cc2)C(=O)NCCc2c[nH]c3ccccc23)cc1	none
Cc1nc2cc(C(=O)NCCN3CCOCC3)ccc2n1-c1ccc(F)cc1F	none
N#CCOc1ccc2oc(-c3ccco3)cc(=O)c2c1	none (no result: TDP1 cell CPT, TDP1 cell noCPT, Six1-Eya2 blk, CtBP-E1A blk, IL1B secr inh)
CN(Cc1cnn(-c2ccccc2)c1)C(=O)c1ccc(S(=O)(=O)NCc2ccco2)cc1	TDP1 cell noCPT inconclusive (no result: TDP1 block)
COC(=O)c1ccc2c(=O)n(CCCCCC(=O)NCCc3ccccc3)c(=O)[nH]c2c1	TDP1 cell CPT inconclusive, TDP1 cell noCPT 18µM (no result: Six1-Eya2 blk, CtBP-E1A blk, IL1B secr inh)
CCCc1ccc(OCc2ccc(C(=O)N3CCCC3)o2)cc1	TDP1 cell CPT inconclusive, TDP1 cell noCPT 21µM (no result: TDP1 block)
C/C=C\C=C\C(=O)N1CC2(CC(c3cccc(NC(=O)CC)c3)=NO2)C[C@H]1C(N)=O (stereo partly drawn)	none
CCOc1ccccc1CNC(=O)c1ccc(CS(=O)Cc2cccc(Cl)c2)o1 (stereo not drawn)	TDP1 cell CPT inconclusive, TDP1 cell noCPT 21µM (no result: Six1-Eya2 blk, CtBP-E1A blk, IL1B secr inh)
CC(C)c1ccccc1-n1c(SCC(=O)c2ccc3c(c2)NC(=O)CO3)nc2ccccc2c1=O	TDP1 cell CPT 18µM, TDP1 cell noCPT 23µM
CCOC(=O)COc1cccc2c(=O)n(CC(=O)NCc3ccccc3)ccc12	TDP1 cell CPT 1.03µM, TDP1 cell noCPT 0.651µM (no result: TDP1 block, CtBP-E1A blk)
Fc1ccc(/C=C\c2nccc3c2[nH]c2ccccc23)cc1	TDP1 cell CPT inconclusive, TDP1 cell noCPT inconclusive, IL1B secr inh -78 (no result: TDP1 block)
COCCN(Cc1cc2cc3c(cc2nc1Cl)OCO3)C(=O)Nc1ccc(F)cc1	TDP1 cell CPT 16µM, TDP1 cell noCPT 11µM, IL1B secr inh -71
CCc1[nH]c(=S)c(C#N)c(-c2ccccc2)c1C(=O)OC	none
COc1ccc(/C=C/C(=O)c2ccccc2O)cc1	TDP1 cell CPT inconclusive, TDP1 cell noCPT inconclusive
CC[C@H](C)[C@H](NC(=O)[C@H](CC(N)=O)NC(=O)[C@H](CCCCN)NC(=O)[C@H](Cc1ccccc1)NC(=O)[C@H](Cc1ccccc1)NC(=O)[C@H](Cc1cnc[nH]1)NC(=O)[C@@H](N)C(C)C)C(=O)N[C@H](C(=O)N[C@H](C(=O)N1CCC[C@H]1C(=O)N[C@@H](CCCN=C(N)N)C(=O)N[C@H](C(=O)N1CCC[C@H]1C(=O)O)[C@@H](C)O)[C@@H](C)O)C(C)C	none (no result: TDP1 cell CPT, TDP1 cell noCPT, Six1-Eya2 blk, CtBP-E1A blk, IL1B secr inh)
COc1ccc(OCC(=O)Nc2cccc(-c3nc4ccccc4[nH]3)c2)cc1	TDP1 cell CPT 15µM, TDP1 cell noCPT inconclusive, IL1B secr inh inconclusive
CN(Cc1ccccc1F)C(=O)c1ccc2c(=O)n3c(nc2c1)CCC3	none
CC1CC(C)CN(C(=O)Cn2c(SCC(=O)N3CCc4ccccc4C3)nc3ccccc32)C1 (stereo not drawn)	TDP1 cell CPT inconclusive, TDP1 cell noCPT 21µM
C=C(C)COc1ccc(-c2nc(N)ncc2-c2ccc(Br)cc2)c(O)c1	TDP1 cell CPT inconclusive, TDP1 cell noCPT inconclusive (no result: TDP1 block)
COc1cc(-c2nc(SCC(=O)Nc3ccc(C)cc3)c(-c3ccc(F)cc3)[nH]2)cc(OC)c1OC	TDP1 cell CPT inconclusive, TDP1 cell noCPT 15µM (no result: Six1-Eya2 blk, CtBP-E1A blk, IL1B secr inh)
CCOC(=O)C1Nc2c(cc(C(F)(F)F)cc2[N+](=O)[O-])C2c3ccccc3CC12 (stereo not drawn)	TDP1 cell CPT 18µM, TDP1 cell noCPT inconclusive, CtBP-E1A blk inconclusive (no result: TDP1 block)

Bioassay records (PubChem BioAssay)
